Compound activity: PubChem, several laboratories
Bfl-1 A1 inh = inhibitors of the anti-apoptotic protein A1, read as caspase activation. caspase activation, % (test concentration not listed). AID 2462. 330,000 compounds, 0.066% hits. MEF A1-2A-BIM cells, Caspase-Glo 3/7 luminescence, 3 h; percent of clofoctol response, vehicle zero;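 active = over half of replicate activation scores above 10%, or exactly half above 10 with the replicate mean above 10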
GRK2 aptamer HTS = inhibitors of human GRK2 displacing RNA aptamer | bead flow cytometry, FAM-aptamer displacement from GRK2 | 330,000 compounds, 0.59% hits | AID 488847 | inhibition of aptamer binding, % at 10 µM | P25098;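 active = inhibition of aptamer binding above 40%, roughly 3 SD of noise, on plates passing a quality check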;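 note: median bead fluorescence of bound FAM aptamer so fluorescent compounds give negative values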
VLA-4 inh = inhibition in a human VLA-4 binding assay; P13612; VLA-4 expressing cells, ligand binding flow cytometry; inhibition, % (about 7 µM as worked out from the volumes in the protocol); 330,000 compounds, 0.2% hits; in the data active = inhibition above about 50%
NTR1 agonist = agonists of human neurotensin receptor NTR1 | 330,000 compounds, 0.17% hits | activation, % at 20 µM | NTR1-U2OS beta-arrestin-GFP spot imaging, agonist mode | AID 493036 | P30989;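 active = activation at or above 40% of the spot to cytoplasm intensity ratio, with at least 20 cells analyzed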;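 note: 0% = DMSO without peptide and 100% = 100 nM NTR1 peptide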
Beta2AR agonist = agonists of human beta-2 adrenergic receptor inducing internalization; AID 504454; Am2.2-beta2AR cells, FAP receptor internalization, flow cytometry; P07550; 340,000 compounds, 0.43% hits; response, % (test concentration not listed);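 active = response above a set limit, near 3 SD of response in nonfluorescent compounds, cut at about 42% in these data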
Target sequence (P07550 whole entry, looked up): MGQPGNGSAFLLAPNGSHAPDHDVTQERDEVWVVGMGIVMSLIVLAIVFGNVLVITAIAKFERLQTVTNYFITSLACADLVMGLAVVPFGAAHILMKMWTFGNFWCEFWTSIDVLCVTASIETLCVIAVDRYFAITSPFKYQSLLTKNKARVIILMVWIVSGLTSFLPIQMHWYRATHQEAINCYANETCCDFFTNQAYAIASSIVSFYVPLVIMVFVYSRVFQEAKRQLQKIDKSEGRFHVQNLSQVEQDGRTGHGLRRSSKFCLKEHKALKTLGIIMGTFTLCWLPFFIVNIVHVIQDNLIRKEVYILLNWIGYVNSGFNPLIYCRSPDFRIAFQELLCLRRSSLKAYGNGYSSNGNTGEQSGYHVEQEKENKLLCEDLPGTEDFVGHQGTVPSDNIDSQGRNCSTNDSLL
GRK2 CP1 = confirmation of human GRK2 inhibitors displacing RNA aptamer; shares compounds with GRK2 aptamer HTS; bead-bound GRK2, FAM-aptamer displacement, flow cytometry; aptamer displacement, % at 10 µM; 2,000 compounds, 4% hits; AID 504451;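 active = aptamer displacement above 40%, near three times the noise of non-fluorescent compounds, on plates passing quality checks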;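 note: negative values mostly reflect intrinsic compound fluorescence rather than true enhancement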
Aptamer quench 1 = quenches fluorescent RNA aptamer, GRK2 hit artifact. AID 504521. fluorescence change (kMESF span), kMESF (no concentration beside the values). 110 tested, under 10 active. Fluorescent RNA aptamer beads, quenching, flow cytometry; active compounds read high. shares compounds with GRK2 aptamer HTS;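 active = compounds whose bead fluorescence drops by more than 37 kMESF across the dose range, marking them as dye quenchers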
FAM quench CP1 = counter-screen for GRK2 aptamer inhibitors: fluorescent aptamer quenchers; shares compounds with GRK2 aptamer HTS; Carboxyfluorescein RNA aptamer on beads, flow cytometry quenching; active compounds read low; fluorescence response (% of DMSO), % at 10 µM; 2,000 tested, under 10 active;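 active = compounds that quench the bead-bound fluorescent RNA probe, cutting fluorescence to under half of the solvent control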;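 note: counterscreen run without GRK2 so only probe quenching by compound is measured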
* hit, by the source's call; ? = inconclusive; . = no result shown. In the library only some 1.3% were active in any assay of this set; here they are far more common.

SMILES | Bfl-1 A1 inh | GRK2 aptamer HTS | VLA-4 inh | NTR1 agonist | Beta2AR agonist | GRK2 CP1 | FAM quench CP1 | others
OC1(c2cccc(C(F)(F)F)c2)CCN(Cc2nnnn2Cc2ccccc2)CC1 | 1 | 93* | 9 | 3 | 11 | 1 | 94
CCOc1ccc2nc(NS(=O)(=O)c3ccc4c(c3)n(C)c(=O)n4C)sc2c1 | 1 | 61* | 14 | 0 | -12 | -4 | 95
CCN(CC)CCCOC(=O)C1(c2ccccc2)CCCC1 | 2 | 1 | 25 | 0 | 0 | . | .
COC(=O)CSc1nnc(Cc2cc(=O)[nH]c(=O)[nH]2)n1-c1cccc(OC)c1 | 0 | 1 | 13 | 0 | 4 | . | .
Fc1ccc(-c2cn(-c3ccccc3)c3[n+]2CCS3)cc1 | 2 | 43* | 1 | -1 | 2 | 0 | 96
CC(C)COc1ccc(-c2nnc(-c3ccco3)o2)cc1 | -6 | 2 | 6 | 4 | -5 | . | .
COc1cc(/C=C2\CCc3c2nc2ccccc2c3C(=O)O)cc(OC)c1OC | -4 | 62* | 1 | -1 | 12 | 45* | 100 | Aptamer quench 1=0.3
O=C(NCc1cccs1)c1cc(S(=O)(=O)N2CCOCC2)c(Cl)cc1Cl | 0 | 0 | 12 | 0 | -6 | . | .
CC(C)Oc1ccc(NC(=O)CCC(=O)O)cc1 | 0 | 1 | -2 | 0 | 7 | . | .
COC(=O)\C(C(C)=O)=C(/C=C/C=C/C=C/N(C)C)N(C)C | 0 | 71* | -7 | 1 | 9 | 35 | 95
COc1ccc(-c2cc(=O)oc3c(C)c(OC(C)C(C)=O)ccc23)cc1 (stereo unspecified) | 2 | 2 | 9 | 1 | 3 | . | .
Cc1cccc(C(=O)N[C@H](C(=O)Nc2nc3ccc(S(C)(=O)=O)cc3s2)C(C)C)c1 | 0 | 4 | 4 | 0 | 1 | . | .
CCOc1ccc(CCNC(=O)c2c(C)nn(-c3ccccc3)c2Cl)cc1OCC | ? | 0 | -5 | 1 | 6 | . | .
Cc1cccc2cc(-c3ccccc3)c(-c3ccccc3)c[n+]12 | 0 | 44* | 11 | . | -11 | 18 | 62
CC(=O)Nc1ccc(Nc2nc3ccccc3nc2NS(=O)(=O)c2ccc(Cl)c([N+](=O)[O-])c2)cc1 | . | . | . | . | -5 | . | .
CCOc1ccc(-n2c(SCc3nc(-c4ccc(C)cc4)no3)nnc2-c2ccncc2)cc1 | 0 | 1 | 7 | 2 | -9 | . | .
Cc1ccccc1NC(=O)CN1C(=O)N/C(=C\c2ccc(N3CCOCC3)c(F)c2)C1=O | 0 | 1 | 14 | 0 | -3 | -1 | 98
Cc1cc(C(F)(F)F)nc(SCC(=O)NC2CC3CCC2C3)n1 (stereo unspecified) | 2 | 53* | 1 | -1 | -8 | -2 | 98
Cc1ccc(CNC(=O)C2CCCN(S(=O)(=O)c3c(C)noc3/C=C/N(C)C)C2)cc1 (stereo unspecified) | 0 | . | 4 | 4 | -6 | -2 | 102
CCc1cccc(NC(=O)C2CCCN(c3ncnc4c3nc3n4CCCCC3)C2)c1 (stereo unspecified) | 0 | 0 | 18 | 6 | -2 | 4 | 102
O=c1c2c([N+](=O)[O-])cc([N+](=O)[O-])cc2nc2ccccn12 | 1 | 69* | 1 | 0 | 18 | -1 | 98
COCCN(C(=O)c1cc2c(s1)CCC2)c1c(N)n(CC(C)C)c(=O)[nH]c1=O | 0 | 43* | 1 | 0 | -1 | 17 | 99
CC(C)(CS(=O)(=O)[O-])NC(=O)CC[N+](C)(C)CCO | 1 | 99* | 19 | -1 | 5 | 96* | 94 | Aptamer quench 1=-2.8
Cc1ccc(S(=O)(=O)Cc2ccc(C(=O)O)o2)cc1 | 1 | 67* | -8 | -1 | 8 | 64* | 95 | Aptamer quench 1=2.1
O=C(COC(=O)CNC(=O)c1ccccc1)Nc1nnc(-c2ccccc2)o1 | 1 | 0 | 22 | 0 | 10 | -1 | 96
COC(=O)c1ccc(NC(=O)CCS(=O)(=O)c2ccc(Br)s2)cc1 | 1 | 0 | 19 | -1 | 1 | . | .
CCc1ccc(N(CC)C(=O)c2cn(C)c(=O)c3ccccc23)cc1 | 4 | 29 | 5 | -1 | -2 | 0 | 102
